# Results as given in PubChem BioAssay (Tox21).
# Records with an inconclusive call do not appear. Calls of active or inactive are those of the source. Calls come from the whole dose curve; as a rule, active = well fitted curve in the direction sought with a large enough effect in the repeat runs; inconclusive = weak or mixed curves; inactive = no such curve, though single readings can be large; an effect the other way counts as inactive or inconclusive.
# System: not listed separately
# Test: qHTS assay to identify aromatase inhibitors - cell viability counter screen (AID 743084);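 note: cells stimulated with testosterone during compound exposure; nearly all actives have a fitted effect of over 55% in size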
# Conditions: MCF-7 aro ERE viability, CellTiter-Fluor, 24 h; series mostly up to 70.3 µM; activity change, negative = cytotoxicity: at the top concentration
# % is set by controls: 0 for no effect and ±100 for the full control effect.
SMILES,"activity change, negative = cytotoxicity",Potency
CC1=CC(C)C(C=O)C(C)C1 (stereo unspecified),3.64% (inactive),–
Cc1cc(C)c(NC(=O)CN(CC(=O)O)CC(=O)O)c(C)c1Br,9.91% (inactive),–
OC/C=C/c1ccccc1,–,inactive
C#CC(O)C(CC)CCCC (stereo unspecified),-1.05% (inactive),–
C=C(C)C(=O)OCCCCCCCCCCCCCCCCCC,-0.965% [at 32.5 µM] (inactive),–
C=CCOc1nc(OCC=C)nc(OCC=C)n1,3.92% (inactive),–
CCCCCN(CCCCC)C(=O)C(CCC(=O)O)NC(=O)c1ccc(Cl)c(Cl)c1 (stereo unspecified),2.96% (inactive),–
OCCCCCCO,13.2% [at 95 µM] (inactive),–
NS(=O)(=O)c1cc2c(cc1C(F)(F)F)NC(Cc1ccccc1)NS2(=O)=O (stereo unspecified),1.04% [at 32.5 µM] (inactive),–
CCO[Si](CCCN=C=O)(OCC)OCC,-1.26% (inactive),–
CC(C=O)Cc1ccc(C(C)C)cc1 (stereo unspecified),1.14% (inactive),–
CC1=CC(=O)CCC1,10.2% (inactive),–
O=C(O)/C=C/c1ccc(/C=C/C(=O)O)cc1,-4.12% (inactive),–
CCCOCC(C)OCC(C)O (stereo unspecified),-5.24% [at 95 µM] (inactive),–
OC[C@H]1O[C@@H]2O[C@H]3[C@H](O)[C@@H](O)[C@@H](O[C@H]4[C@H](O)[C@@H](O)[C@@H](O[C@H]5[C@H](O)[C@@H](O)[C@@H](O[C@H]6[C@H](O)[C@@H](O)[C@@H](O[C@H]7[C@H](O)[C@@H](O)[C@@H](O[C@H]8[C@H](O)[C@@H](O)[C@@H](O[C@H]9[C@H](O)[C@@H](O)[C@@H](O[C@H]1[C@H](O)[C@H]2O)O[C@@H]9CO)O[C@@H]8CO)O[C@@H]7CO)O[C@@H]6CO)O[C@@H]5CO)O[C@@H]4CO)O[C@@H]3CO,-9.99% [at 32.5 µM] (inactive),–
OCc1ccccn1,20% (inactive),–
CSc1ccc(C=O)cc1,23.5% (inactive),–
CCCc1ccccc1O,4.94% (inactive),–

SMILES,"activity change, negative = cytotoxicity",Potency
CCCC(=O)O[C@]1(C(=O)CCl)[C@@H](C)C[C@H]2[C@@H]3CCC4=CC(=O)C=C[C@]4(C)[C@@]3(F)C(=O)C[C@@]21C,1.91% (inactive),–
CCOC(=O)Cn1c(=O)sc2cccc(Cl)c21,11% (inactive),–
COC(=O)CCCC(=O)O,0.367% (inactive),–
C/C=C1\C(=O)C[C@H]2[C@@H]3CCC4=CC(=O)CC[C@]4(C)[C@H]3CC[C@]12C,-3.26% (inactive),–
FC(F)(F)C(F)(F)C(F)(F)C(F)(F)C(F)(F)C(F)(F)C(F)(F)C(F)(F)C(F)(F)C(F)(F)F,5.22% [at 8.47 µM] (inactive),–
C=CC(=O)OCCCCCC,4.79% (inactive),–
COc1cc(CCC(C)=O)ccc1O,1.07% (inactive),–
CCn1cc(C(=O)O)c(=O)c2cc(F)c(N3CCN(C)CC3)cc21,1.42% (inactive),–
O=S(=O)(O)c1ccccc1O,10.1% (inactive),–
C#CC(O)CCCCC (stereo unspecified),-1.38% [at 95 µM] (inactive),–
Cc1c(C)n(CCN(C)C)c2ccc(C(=O)OCCN(C)C)cc12,-3.58% (inactive),–
C=CC(=O)N1CCOCC1,0.0037% (inactive),–
OCC(O)[C@@H](O)[C@H](O)[C@H](O)CO[C@H]1O[C@H](CO)[C@@H](O)[C@H](O)[C@H]1O (stereo partly specified),-3.42% (inactive),–
CC(CCO)CCCC(C)(C)O (stereo unspecified),-3.49% (inactive),–
C[C@H]1O[C@@H](n2cc(F)c(=O)[nH]c2=O)[C@H](O)[C@@H]1O,-0.374% (inactive),–
CCCCCCCCCCC1CO1 (stereo unspecified),12.4% (inactive),–
N[C@@H](CS)C(=O)O,1.66% [at 95 µM] (inactive),–
C=C(C)C(=O)NCCC[N+](C)(C)C,-0.422% (inactive),–

# Target: Aryl hydrocarbon receptor (Homo sapiens) (UniProt P35869)
# Test: qHTS assay to identify small molecule that activate the aryl hydrocarbon receptor (AhR) signaling pathway (AID 743085); note: nearly all actives have a fitted effect of over 15% in size; note: potency is the fitted concentration of half-maximal effect;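 for activation: HG2L7.5c1 human HepG2 liver cells with stably integrated DRE-driven firefly reporter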
# Conditions: HepG2 AhR-luc (HG2L7.5c1), luciferase, 24 h; series mostly up to 70.3 µM; activation: at the top concentration
# Procedure, shortened: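 A multiplexed format paired cell viability (CellTiter-Fluor fluorescence) with AhR-dependent luciferase output (ONE-Glo luminescence) in the same wells of HepG2 DRE-luc cells after 24 h compound exposure at 37C.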
# Aryl hydrocarbon receptor (Homo sapiens), sequence (P35869 whole entry, looked up): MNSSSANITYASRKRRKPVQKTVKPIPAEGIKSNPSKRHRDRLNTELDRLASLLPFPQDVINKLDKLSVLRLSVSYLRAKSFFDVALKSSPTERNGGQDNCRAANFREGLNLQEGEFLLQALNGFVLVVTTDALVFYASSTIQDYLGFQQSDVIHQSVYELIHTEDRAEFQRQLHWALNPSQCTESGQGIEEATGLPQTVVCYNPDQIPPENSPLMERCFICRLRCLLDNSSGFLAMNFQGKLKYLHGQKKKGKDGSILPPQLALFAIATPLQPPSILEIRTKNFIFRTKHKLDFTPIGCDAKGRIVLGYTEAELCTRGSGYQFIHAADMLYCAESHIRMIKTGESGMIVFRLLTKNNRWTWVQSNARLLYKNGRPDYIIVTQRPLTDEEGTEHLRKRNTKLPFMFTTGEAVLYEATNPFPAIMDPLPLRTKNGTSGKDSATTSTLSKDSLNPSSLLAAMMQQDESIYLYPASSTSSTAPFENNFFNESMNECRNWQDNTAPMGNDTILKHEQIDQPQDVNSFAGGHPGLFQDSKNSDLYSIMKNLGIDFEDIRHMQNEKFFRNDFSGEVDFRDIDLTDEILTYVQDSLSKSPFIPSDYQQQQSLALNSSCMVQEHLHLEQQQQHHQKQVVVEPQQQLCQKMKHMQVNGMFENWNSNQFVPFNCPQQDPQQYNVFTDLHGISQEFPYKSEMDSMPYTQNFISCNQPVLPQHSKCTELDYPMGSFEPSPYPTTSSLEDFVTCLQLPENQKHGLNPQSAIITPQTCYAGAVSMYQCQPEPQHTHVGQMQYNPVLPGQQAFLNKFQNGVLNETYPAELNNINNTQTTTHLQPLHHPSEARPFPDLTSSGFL
SMILES,activation,Potency
CC1=CC(C)C(C=O)C(C)C1 (stereo unspecified),-0.0943% (inactive),–
Cc1cc(C)c(NC(=O)CN(CC(=O)O)CC(=O)O)c(C)c1Br,5.75% (inactive),–
OC/C=C/c1ccccc1,–,inactive
C#CC(O)C(CC)CCCC (stereo unspecified),0.636% (inactive),–
C=C(C)C(=O)OCCCCCCCCCCCCCCCCCC,0.276% [at 32.5 µM] (inactive),–
C=CCOc1nc(OCC=C)nc(OCC=C)n1,–,54.5 µM (active)
CCCCCN(CCCCC)C(=O)C(CCC(=O)O)NC(=O)c1ccc(Cl)c(Cl)c1 (stereo unspecified),-2.43% (inactive),–
OCCCCCCO,-1.58% [at 95 µM] (inactive),–
NS(=O)(=O)c1cc2c(cc1C(F)(F)F)NC(Cc1ccccc1)NS2(=O)=O (stereo unspecified),2.26% [at 32.5 µM] (inactive),–
CCO[Si](CCCN=C=O)(OCC)OCC,-1.3% (inactive),–
CC(C=O)Cc1ccc(C(C)C)cc1 (stereo unspecified),1.64% (inactive),–
CC1=CC(=O)CCC1,-0.577% (inactive),–
O=C(O)/C=C/c1ccc(/C=C/C(=O)O)cc1,-0.202% (inactive),–
CCCOCC(C)OCC(C)O (stereo unspecified),-2.24% [at 95 µM] (inactive),–
OC[C@H]1O[C@@H]2O[C@H]3[C@H](O)[C@@H](O)[C@@H](O[C@H]4[C@H](O)[C@@H](O)[C@@H](O[C@H]5[C@H](O)[C@@H](O)[C@@H](O[C@H]6[C@H](O)[C@@H](O)[C@@H](O[C@H]7[C@H](O)[C@@H](O)[C@@H](O[C@H]8[C@H](O)[C@@H](O)[C@@H](O[C@H]9[C@H](O)[C@@H](O)[C@@H](O[C@H]1[C@H](O)[C@H]2O)O[C@@H]9CO)O[C@@H]8CO)O[C@@H]7CO)O[C@@H]6CO)O[C@@H]5CO)O[C@@H]4CO)O[C@@H]3CO,1.86% [at 32.5 µM] (inactive),–
OCc1ccccn1,-1.75% (inactive),–
NC(=O)CCCCC1CCSS1 (stereo unspecified),-0.245% (inactive),–
CSc1ccc(C=O)cc1,-0.282% (inactive),–

SMILES,activation,Potency
CCCc1ccccc1O,-1.12% (inactive),–
CCOC(=O)Cn1c(=O)sc2cccc(Cl)c21,–,30.6 µM (active)
COC(=O)CCCC(=O)O,-1.32% (inactive),–
C/C=C1\C(=O)C[C@H]2[C@@H]3CCC4=CC(=O)CC[C@]4(C)[C@H]3CC[C@]12C,1.12% (inactive),–
FC(F)(F)C(F)(F)C(F)(F)C(F)(F)C(F)(F)C(F)(F)C(F)(F)C(F)(F)C(F)(F)C(F)(F)F,0.197% [at 8.47 µM] (inactive),–
C=CC(=O)OCCCCCC,-0.444% (inactive),–
COc1cc(CCC(C)=O)ccc1O,3.49% (inactive),–
CCn1cc(C(=O)O)c(=O)c2cc(F)c(N3CCN(C)CC3)cc21,-1.4% (inactive),–
O=S(=O)(O)c1ccccc1O,-0.554% (inactive),–
C#CC(O)CCCCC (stereo unspecified),-0.23% [at 95 µM] (inactive),–
C=CC(=O)N1CCOCC1,-0.637% (inactive),–
OCC(O)[C@@H](O)[C@H](O)[C@H](O)CO[C@H]1O[C@H](CO)[C@@H](O)[C@H](O)[C@H]1O (stereo partly specified),-1.69% (inactive),–
CC(CCO)CCCC(C)(C)O (stereo unspecified),-0.242% (inactive),–
C[C@H]1O[C@@H](n2cc(F)c(=O)[nH]c2=O)[C@H](O)[C@@H]1O,-0.295% (inactive),–
CCCCCCCCCCC1CO1 (stereo unspecified),0.469% (inactive),–
N[C@@H](CS)C(=O)O,-1.34% [at 95 µM] (inactive),–
C=C(C)C(=O)NCCC[N+](C)(C)C,0.695% (inactive),–
